hgDAF12 agonist: activates the H. glycines DAF-12 receptor ligand-binding domain; HEK293 GAL4-hgDAF12 UAS-luciferase reporter, agonist luminescence; normalized to butyrate control; hit rate 1.8% among 370,000; activation, % at 6.8 µM; AID 687014;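 active = activation above a cutoff set at the mean of all screened compounds plus 3 SD, cut at about 10% in these data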
ssDAF12 agonist: activators of S. stercoralis DAF-12 nuclear receptor | hit rate 1% among 370,000 | activation, % at 6.8 µM | AID 652126 | HEK293 ssDAF-12/GRIP1 lit1-tk-luc reporter, luminescence; % of 3 µM dafachronic acid response;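 active = activation above the mean over all tested compounds plus 3 SD, cut at about 0.9% in these data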
AHR act: activates the human aryl hydrocarbon receptor. P35869. AHR-responsive luciferase reporter cells, luminescence. activation, % at 5 µM. hit rate 2.5% among 320,000; in the data active = activation above about 47%
Target sequence (P35869 whole entry, looked up): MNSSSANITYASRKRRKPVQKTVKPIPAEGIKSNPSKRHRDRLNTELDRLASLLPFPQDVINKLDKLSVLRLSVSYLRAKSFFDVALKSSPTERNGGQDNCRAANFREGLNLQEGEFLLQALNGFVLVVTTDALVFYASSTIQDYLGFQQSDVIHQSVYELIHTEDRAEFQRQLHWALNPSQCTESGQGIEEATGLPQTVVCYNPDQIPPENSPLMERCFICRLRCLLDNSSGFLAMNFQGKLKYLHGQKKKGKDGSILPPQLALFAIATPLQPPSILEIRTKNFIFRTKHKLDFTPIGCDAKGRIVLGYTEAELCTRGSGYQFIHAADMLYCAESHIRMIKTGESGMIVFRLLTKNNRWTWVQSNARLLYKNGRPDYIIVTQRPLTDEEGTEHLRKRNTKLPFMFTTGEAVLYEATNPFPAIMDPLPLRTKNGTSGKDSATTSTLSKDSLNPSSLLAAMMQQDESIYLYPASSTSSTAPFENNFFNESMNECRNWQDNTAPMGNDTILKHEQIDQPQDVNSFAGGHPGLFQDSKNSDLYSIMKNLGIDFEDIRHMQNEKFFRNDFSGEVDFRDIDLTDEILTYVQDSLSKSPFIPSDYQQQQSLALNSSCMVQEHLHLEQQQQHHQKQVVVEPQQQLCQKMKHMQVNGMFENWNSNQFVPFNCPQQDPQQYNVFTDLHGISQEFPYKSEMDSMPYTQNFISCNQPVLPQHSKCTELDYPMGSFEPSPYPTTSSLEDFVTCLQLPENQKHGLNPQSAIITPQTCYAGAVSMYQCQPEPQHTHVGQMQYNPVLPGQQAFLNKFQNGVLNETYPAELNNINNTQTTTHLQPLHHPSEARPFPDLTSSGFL
DAX1 inh-1: inhibitors of human orphan nuclear receptor DAX1 (NR0B1). hit rate 0.99% among 340,000. P51843. HEK293 Gal4-DAX1 luciferase reporter, luminescence. inhibition, % at 6.75 µM;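 active = inhibition above the mean over all tested compounds plus 3 SD, cut at about 4.2% in these data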;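 note: inhibition shows as a rise in luminescence from relieved DAX1 repression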
DAX1 inh-2: DAX1 (NR0B1) inhibition, primary screen | hit rate 1.1% among 370,000 | HEK293T StAR-luciferase reporter, SF-1/DAX-1 repression relief | inhibition, % at 6.8 µM;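 active = inhibition above the mean over all tested compounds plus 3 SD, cut at about 3.6% in these data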;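 note: higher inhibition means more luminescence from relief of DAX-1 repression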
hcDAF12 agonist: activates DAF-12 receptor from parasite H. contortus | HEK293 hcDAF-12 lit1-tk-luc reporter, luminescence; 0% DMSO, 100% Δ7-dafachronic acid | hit rate 1.4% among 370,000 | activation, % at 6.8 µM;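 active = activation above the mean of all tested compounds plus 3 SD, cut at about 5.5% in these data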
AHR act confirm: confirmation of human aryl hydrocarbon receptor activators. human cells, AHR-responsive luciferase reporter, luminescence. shares compounds with AHR act. hit rate 87% among 2,300. AID 2845. activation, % at 9 µM; in the data active = activation above about 49%;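 note: HepG2 hepatoma cells carrying a DRE-driven firefly luciferase reporter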
PXR counter: counter-screen for AHR activators: human PXR activators; shares compounds with AHR act; hit rate 88% among 2,300; cell-based PXR reporter, luciferase luminescence; activation, % at 11.6 µM; in the data active = activation above about 11%;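 note: human hepatoma DPX-2 cells expressing full-length human PXR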
Each line names hits and unclear results; the compound was inactive in the other large screens (follow-up assays come after a bar, where shown). Compounds with a hit are over-represented: about 5.7% of the library has one in this group of screens.

C=CCN1C(=O)[C@@H](CC(=O)NCc2ccc(C)o2)[C@]2(C(=O)OCC)CCCCC/C=C/12	none (no result: AHR act, DAX1 inh-1)
O=C(NCc1cccnc1)NC(=O)c1ccc(Cl)cc1	none
CC(C)C(=O)Nc1nnc(SCC(=O)NC2CCCC2)s1	none
COc1ccccc1N1CCN(CCCNC(=O)C2CCCN(c3ncnc4c3nc3n4CCCCC3)C2)CC1 (stereo not drawn)	none
O=C(/C=C/c1cccc(O)c1)c1ccc(N2CCOCC2)cc1	none
CCNC(=O)/C(C#N)=C/c1c(N2CCN(c3ccccc3)CC2)nc2c(C)cccn2c1=O	AHR act 80 | AHR act confirm 69 | PXR counter 19
Oc1[nH]c2ccccc2c1N=NC(=S)NCC1CCCO1 (stereo not drawn)	none
CC(=O)/C=C\c1ccccc1OC(=O)c1cc2ccccc2oc1=O	none
Nc1ccccc1C(=O)NNc1c2ccccc2nc2ccccc12	AHR act 95.8, hcDAF12 agonist 6.4 | AHR act confirm 105.2 | PXR counter 63.7
CC(=O)N1N=C2/C(=C/c3ccccc3)CCCC2C1c1ccccc1 (stereo not drawn)	AHR act 100 | AHR act confirm 87 | PXR counter 101
O=c1c2ccccc2nnn1CSc1ccc2ccccc2n1	none
Cc1ccccc1NC1=C/C(=N\S(=O)(=O)c2ccc(C(=O)O)cc2)c2ccccc2C1=O	none
COc1ccc(NC(=O)Nc2ccc(F)cc2)c(C)c1	AHR act 111 | AHR act confirm inactive | PXR counter 25
O=C(O)c1cccc(NC(=O)c2ccccc2NC(=O)c2ccccc2F)c1	none
Cn1c(=O)c2c(nc(SCc3cccnc3)n2Cc2ccc(F)cc2)n(C)c1=O	none
COc1ccccc1NC(=O)CCn1c(=O)c2cccn2c2ccccc21	none
O=C(NC(=S)Nc1ccc2cn[nH]c2c1)c1ccccc1	hgDAF12 agonist 12, AHR act 84, DAX1 inh-2 3.6 | AHR act confirm 81 | PXR counter 75
COCCn1c(SCC(=O)Nc2ccccc2OC)nc2c([nH]c3ccccc32)c1=O	AHR act 84.7 | AHR act confirm 83.5 | PXR counter 178.6
CCOc1ccc(C(=O)NC2CC(=O)N(c3ccc4c(c3)OCCO4)C2)cc1 (stereo not drawn)	none
Cc1c(=O)n(OCc2ccccc2)c2ccccc2[n+]1[O-]	AHR act 177 | AHR act confirm 201 | PXR counter 47
O=c1c2ccccc2nc2n1-c1ccccc1CCC2	none
Cc1ccc(C)c(Nc2nc(-c3cccnc3)cs2)c1	AHR act 82 | AHR act confirm 90 | PXR counter 26
COCCn1c(SCC(=O)NCCc2ccccc2)nc2c([nH]c3ccccc32)c1=O	AHR act 120.4 (no result: hgDAF12 agonist, ssDAF12 agonist, DAX1 inh-2, hcDAF12 agonist) | AHR act confirm 71.6 | PXR counter 204.9
O=C(Cn1nc(CNc2ccc(Cl)cc2)[n+]2c1CCCCC2)c1ccc(Br)cc1	AHR act 100 | AHR act confirm inactive | PXR counter 24
Cc1cccc(C(=O)N=c2sccn2C)c1[N+](=O)[O-]	hgDAF12 agonist 11, AHR act 99, DAX1 inh-2 4.5 | AHR act confirm 82 | PXR counter 142
COc1cc2c3c(c1)C1(C(=O)N3C(C)(C)C=C2C)C(C#N)=C(N)Oc2cc(O)ccc21 (stereo not drawn)	AHR act 93.3 | AHR act confirm inactive | PXR counter inactive
CC1S/C(=C(\C#N)C(N)=O)N(c2ccc(F)cc2)C1=O (stereo not drawn)	AHR act 97.0 | AHR act confirm 121.6 | PXR counter 14.6
CN(C)c1ccc([C@@H]2[C@@H]([N+](=O)[O-])[C@H]3C=Cc4ccccc4N3[C@H]2C(=O)c2ccc(Cl)cc2)cc1	AHR act 107 | AHR act confirm 98 | PXR counter 72
CCOC(=O)COn1c(-n2nc(C)cc2C)nc2ccccc2c1=O	none
Cc1cc2c(c(=O)o1)[C@@]1(C(=O)N(C)c3ccccc31)C1=C(CC(C)(C)CC1=O)O2	none (no result: AHR act, DAX1 inh-1)
Cc1c(NC(=S)NNC(=O)CCC(=O)O)c(=O)n(-c2ccccc2)n1C	none
Cc1cccc(NC(=S)NN(Cc2ccccc2)c2ccccc2)c1C	AHR act 116 | AHR act confirm 108 | PXR counter 214
COc1ccc(NC(=O)Nc2nnc(-c3cccs3)s2)cc1	AHR act 90 | AHR act confirm 102 | PXR counter 37
CN1C(=O)/C(=C/c2ccccc2OCc2cccc(F)c2)NC1=S	AHR act 96.7 | AHR act confirm 74.1 | PXR counter 34.9
Nc1c(Cl)cc(-c2csc(NCCc3nc4cc(Cl)c(Cl)cc4n3CCCO)n2)cc1Cl	AHR act 131 | AHR act confirm 113 | PXR counter 82
CCN(CC)S(=O)(=O)c1cc(C(=O)N=c2sccn2C)ccc1OC	AHR act 99.6 | AHR act confirm 87.4 | PXR counter 125.4
C/C(=N\NC(=O)c1ccccc1-n1cccc1)C1CC1	AHR act 98.3 | AHR act confirm inactive | PXR counter inactive
CN1CCN(Cn2cc(/C=C/C(=O)c3ccccc3)c3ccccc32)CC1	AHR act 86 (no result: hgDAF12 agonist, ssDAF12 agonist, DAX1 inh-2, hcDAF12 agonist) | AHR act confirm 110 | PXR counter 47
COc1cccc(-c2sc3ccc(OC)cc3c2C#CC2(O)CCCCC2)c1	none
Cc1ccc(NC(=O)c2cc(S(=O)(=O)c3ccccc3)ccc2Cl)cc1	none
COc1ccc(OC)c(NC(=O)c2cccc(NC(=O)c3ccccc3C(=O)O)c2)c1	none
CCCN(C(=O)C1CCN(S(=O)(=O)c2ccc(OC)c(OC)c2)CC1)C1CCS(=O)(=O)C1 (stereo not drawn)	none
Cc1ccccc1C(=O)NCC(=O)OCCOc1ccc(C(C)C)c(C)c1	none
COc1ccc(C(=O)O/N=C(\N)c2ccccc2)c(OC)c1	AHR act 96.9 | AHR act confirm 56.4 | PXR counter inactive
COc1ccc(N=Nc2nc3cc(Br)c(Br)cc3n2C)c(OC)c1	ssDAF12 agonist 1.6, AHR act 83 | AHR act confirm 57 | PXR counter 18
O=c1[nH]c(/C=C/c2ccccn2)nc2ccccc12	none
CC(=O)Nc1ccc2c(c1)ncn2C1CCCCC1	none
Cc1ccc(NCC(=O)N/N=C/c2c[nH]c3ccccc23)cc1	AHR act 157.7 | AHR act confirm 111.0 | PXR counter 19.0
CC(C)(C)NC(=O)CN(CCc1ccccc1)C(=O)c1csnn1	none
CC(=O)Oc1ccc(C(=O)Nc2nnc(C)s2)cc1	none
O=C(NC(=S)NCCc1ccccc1)c1cccc(Cl)c1	AHR act 124.3 | AHR act confirm 138.8 | PXR counter 18.8
O=C(COc1cccnc1[N+](=O)[O-])c1c[nH]c2ccccc12	AHR act 87.3, hcDAF12 agonist 5.9 | AHR act confirm 107.7 | PXR counter 15.6
Cc1nc2c(Cl)cccc2c2c1CC(CBr)O2 (stereo not drawn)	none
CC(=O)N1N=C2c3ccccc3CCC2C1c1ccc(F)cc1 (stereo not drawn)	AHR act 99 (no result: DAX1 inh-1) | AHR act confirm 108 | PXR counter 29
COc1ccc(C2=Nn3c(C)nnc3SC2)cc1	none
COc1ccc(CNc2nc3ccccc3n2C(C)C)c(O)c1	none
